According to PubChem BioAssay (EPA / NIEHS):
Values joined by “and” are separate entries in the source; they are usually repeats but may differ in a detail not shown here. Equal values may be shown once. Inconclusive results are not listed. More than one record can exist for a structure, and the calls need not agree. Active and inactive are the calls of the source. How the source made its calls, unless noted: active means hit-call score of the fitted dose curve at least 0.9, where 1 is the maximum; inactive means score below 0.9.

Tests used:
[1] = read-out: Monocyte Chemoattractant Protein-1 (MCP1), CCL2 (gene 6347); test: BSK_SAg_MCP1: BioMAP Diversity Plus: SAg Assay for Monocyte Chemoattractant Protein-1 (MCP1) Biomarker Activity (AID 2283090); settings: primary human HUVEC with PBMC; actives raise or lower the signal
How it was run: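 MCP-1 levels in the endothelial–PBMC SAg co-culture were quantified by ELISA at 24 h post-dosing; both increases and decreases versus DMSO scored. Cytotoxicity monitored by SRB total protein in parallel cultures.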

[2] = read-out: E-selectin (Homo sapiens) (UniProt P16581); test: BSK_SAg_Eselectin: BioMAP Diversity Plus: SAg Assay for Eselectin Biomarker Activity (AID 2283091); settings: primary human HUVEC with PBMC; actives raise or lower the signal
How it was run: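 E-selectin ELISA readout at 24 h post-dosing in human umbilical vein endothelial cell/PBMC co-culture; gain or loss of signal fitted relative to DMSO baseline.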

[3] = read-out: Monokine induced gamma interferon (MIG), CXCL9 (gene 4283); test: BSK_SAg_MIG: BioMAP Diversity Plus: SAg Assay for Monokine induced gamma interferon (MIG) Biomarker Activity (AID 2283092); settings: primary human HUVEC with PBMC; actives raise or lower the signal
How it was run: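 Values reflect bidirectional fitting of ELISA-measured MIG against DMSO vehicle, taken 24 h after dosing of a co-culture of human umbilical vein endothelial cells and peripheral blood mononuclear cells.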

[4] = BSK_SAg_PBMCCytotoxicity: PBMC Cytotoxicity Assessment in the BioMAP Diversity Plus: SAg Assay (AID 2283093); settings: primary human HUVEC with PBMC;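 further: PBMC viability measured as Alamar Blue reduction fluorescence at 546/580 nm; fitted both ways against DMSO so a hit may be loss or gain of signal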;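 on AC50: PBMC superantigen activated with SEB plus TSST-1 one hour after compound addition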
How it was run: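 Compound added to 75,000 PBMC/well for 1 h; SEB and TSST-1 then added at 20 ng/mL final each; 90 h incubation; Alamar Blue 6 h; read 546/580 nm ex/em. Activity fitted bidirectionally relative to DMSO baseline.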

[5] = read-out: Interleukin-8 (IL8), CXCL8 (gene 3576); test: BSK_SAg_IL8: BioMAP Diversity Plus: SAg Assay for Interleukin-8 (IL8) Biomarker Activity (AID 2283094); settings: primary human HUVEC with PBMC; actives raise or lower the signal
How it was run: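 Human umbilical vein endothelial cells co-cultured with PBMC, stimulated with superantigen; IL-8 measured by ELISA 24 h after chemical dosing. Bidirectional fitting versus DMSO; SRB staining in parallel cultures tracks cytotoxicity.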

[6] = BSK_SAg_Proliferation: Cell Proliferation Assessment in the BioMAP Diversity Plus: SAg Assay (AID 2283095); settings: primary human HUVEC with PBMC
How it was run: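 Human umbilical vein endothelial cells co-cultured with PBMC; sulforhodamine B total-protein staining (0.1% SRB after 10% TCA fixation, absorbance 560 nm) at 96 h in sub-confluent culture. Fitted bidirectionally against DMSO.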

[7] = BSK_SAg_SRB: Viability Assessment in the BioMAP Diversity Plus: SAg Assay (AID 2283096); settings: primary human HUVEC with PBMC;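 further: cells read one day after compound addition; hits may be either gain or loss of signal compared with DMSO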
How it was run: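 Total protein by sulforhodamine B staining, 24 h after dosing, in HUVEC–PBMC co-culture; DMSO-referenced bidirectional fitting.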

[8] = target: human CYP1A1, CYP1A1 (gene 1543) (UniProt P04798); test: NVS_ADME_hCYP1A1: NovaScreen (NVS) CYP450-related Enzyme Activity (ADME) Assay for human CYP1A1 (AID 2283100; active means hit-call score of the fitted dose curve at least 0.9, where 1 is the maximum)
Chain of human CYP1A1, CYP1A1 (gene 1543) (P04798 whole entry, looked up): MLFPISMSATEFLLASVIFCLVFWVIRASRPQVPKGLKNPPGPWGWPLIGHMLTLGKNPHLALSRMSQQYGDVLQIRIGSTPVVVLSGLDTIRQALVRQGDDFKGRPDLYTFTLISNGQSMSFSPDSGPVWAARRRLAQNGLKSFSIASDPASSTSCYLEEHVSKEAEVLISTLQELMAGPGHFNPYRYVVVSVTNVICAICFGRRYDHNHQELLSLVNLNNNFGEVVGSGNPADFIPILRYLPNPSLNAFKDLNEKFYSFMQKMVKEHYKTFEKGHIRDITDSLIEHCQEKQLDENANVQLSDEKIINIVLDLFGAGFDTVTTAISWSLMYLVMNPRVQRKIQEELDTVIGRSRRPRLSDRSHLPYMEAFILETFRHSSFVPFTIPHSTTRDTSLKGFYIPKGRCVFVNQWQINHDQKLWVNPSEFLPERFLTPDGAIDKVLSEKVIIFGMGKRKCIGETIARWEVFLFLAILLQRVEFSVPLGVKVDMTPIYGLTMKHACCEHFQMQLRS
Experimental: NVS_ADME_hCYP1A1 is a biochemical, single-readout assay that uses extracted gene-proteins in a cell-free assay. Measurements were taken 1 hour after chemical dosing in a 96-well plate.NVS_ADME_hCYP1A1 is one of one assay component(s) measured or calculated from the NVS_ADME_hCYP1A1 assay. It is designed to make measurements of enzyme activity, a form of enzyme reporter, as detected with fluorescence intensity signals by Fluorescence technology.Data from the assay component NVS_ADME_hCYP1A1 was analyzed into 1 assay endpoint. This assay endpoint, NVS_ADME_hCYP1A1, was analyzed in the positive analysis fitting direction relative to Acetonitrile as the negative control and baseline of activity. Using a type of enzyme reporter, loss-of-signal activity can be used to understand changes in the enzymatic activity as they relate to the gene CYP1A1. Furthermore, this assay endpoint can be referred to as a primary readout, because this assay has produced multiple assay endpoints where this one serves a enzymatic activity function. To generalize the intended target to other relatable targets, this assay endpoint is annotated to the cyp intended target family, where the subfamily is xenobiotic metabolism.
Binding assays used specific radioligands (tritiated, iodinated) with non-radioactive competitive displacement ligands in agonist or antagonist protocols (as indicated) and various reference compounds and inhibitors to titrate specific binding to receptors and transporters. Most enzyme assays (CYPs, kinases, phosphatases, proteases, HDACs) used recombinant protein and specific substrates (fluorescence mostly, some colorimetric and radioactive) and inhibitors, followed by a biochemical separation of substrate and product. All assays for the biochemical HTS were initially run in duplicate at a single concentration (10 uM for CYP450 assays and 25 uM for all others). Assay-chemical combinations meeting a pre-defined threshold (e.g., 30% inhibition and other criteria defined below) were then run in singleton concentration-response format with maximum concentration of 20 uM for CYPs and 50 uM for all others. Each assay was run with positive and negative controls, and concurrent controls on every plate. The follow-up (secondary) screen tested active chemical-pairs in concentration series, as well as a few additional assays not tested in the primary screen, some selected negative inactives, and several cases re-run in the concentration series for confirmatory purposes.

[9] = target: human CYP2A6, CYP2A6 (gene 1548) (UniProt P11509); test: NVS_ADME_hCYP2A6: NovaScreen (NVS) CYP450-related Enzyme Activity (ADME) Assay for human CYP2A6 (AID 2283099; active means hit-call score of the fitted dose curve at least 0.9, where 1 is the maximum)
Chain of human CYP2A6, CYP2A6 (gene 1548) (P11509 whole entry, looked up): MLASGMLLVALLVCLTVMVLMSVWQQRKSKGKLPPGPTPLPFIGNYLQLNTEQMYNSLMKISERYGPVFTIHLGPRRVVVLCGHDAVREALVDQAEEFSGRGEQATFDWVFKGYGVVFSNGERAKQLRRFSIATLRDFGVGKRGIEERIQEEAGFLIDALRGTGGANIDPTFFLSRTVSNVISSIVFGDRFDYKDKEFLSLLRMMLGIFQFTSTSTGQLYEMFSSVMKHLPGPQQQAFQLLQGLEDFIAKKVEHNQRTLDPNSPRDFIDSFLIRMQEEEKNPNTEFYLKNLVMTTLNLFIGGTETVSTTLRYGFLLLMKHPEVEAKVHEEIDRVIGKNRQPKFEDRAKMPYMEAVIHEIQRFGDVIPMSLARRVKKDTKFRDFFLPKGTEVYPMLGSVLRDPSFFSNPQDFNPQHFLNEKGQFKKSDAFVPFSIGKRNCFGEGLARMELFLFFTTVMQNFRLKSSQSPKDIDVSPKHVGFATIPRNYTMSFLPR
How it was run: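 Insect-cell-expressed human CYP2A6 enzyme activity measured by fluorescence intensity 0.5 hour post-dosing. Compounds screened at 10 uM in duplicate, then hits tested singly in concentration series (max 20 uM); acetonitrile baseline.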

[10] = target: human CYP19A1, CYP19A1 (gene 1588) (UniProt P11511); test: NVS_ADME_hCYP19A1: NovaScreen (NVS) CYP450-related Enzyme Activity (ADME) Assay for human CYP19A1 (AID 2283098; active means hit-call score of the fitted dose curve at least 0.9, where 1 is the maximum;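 on AC50: potency for inhibitors seen as loss of fluorescent enzyme signal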)
Chain of human CYP19A1, CYP19A1 (gene 1588) (P11511 whole entry, looked up): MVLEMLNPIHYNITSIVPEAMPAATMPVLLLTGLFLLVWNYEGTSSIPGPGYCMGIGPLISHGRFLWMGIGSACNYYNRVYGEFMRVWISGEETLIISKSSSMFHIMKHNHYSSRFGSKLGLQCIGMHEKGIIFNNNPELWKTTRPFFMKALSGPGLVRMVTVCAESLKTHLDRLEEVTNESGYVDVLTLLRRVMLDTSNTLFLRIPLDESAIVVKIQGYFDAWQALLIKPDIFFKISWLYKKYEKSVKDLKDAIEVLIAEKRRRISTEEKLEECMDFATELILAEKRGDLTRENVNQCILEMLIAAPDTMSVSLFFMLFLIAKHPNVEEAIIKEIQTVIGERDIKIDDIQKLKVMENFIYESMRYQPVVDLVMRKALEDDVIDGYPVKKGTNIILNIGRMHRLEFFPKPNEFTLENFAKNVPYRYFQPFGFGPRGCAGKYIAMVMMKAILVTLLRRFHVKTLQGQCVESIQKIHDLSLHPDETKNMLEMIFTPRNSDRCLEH
How it was run: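 Biochem, cell-free; recombinant enzyme + specific substrate; fluorescence intensity at 0.5 h post-dose; 10 uM duplicate primary, conc. series for actives; acetonitrile = negative control/baseline; positive and negative controls on every plate.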

Measured: AC50

Chain of E-selectin (Homo sapiens) (P16581 whole entry, looked up): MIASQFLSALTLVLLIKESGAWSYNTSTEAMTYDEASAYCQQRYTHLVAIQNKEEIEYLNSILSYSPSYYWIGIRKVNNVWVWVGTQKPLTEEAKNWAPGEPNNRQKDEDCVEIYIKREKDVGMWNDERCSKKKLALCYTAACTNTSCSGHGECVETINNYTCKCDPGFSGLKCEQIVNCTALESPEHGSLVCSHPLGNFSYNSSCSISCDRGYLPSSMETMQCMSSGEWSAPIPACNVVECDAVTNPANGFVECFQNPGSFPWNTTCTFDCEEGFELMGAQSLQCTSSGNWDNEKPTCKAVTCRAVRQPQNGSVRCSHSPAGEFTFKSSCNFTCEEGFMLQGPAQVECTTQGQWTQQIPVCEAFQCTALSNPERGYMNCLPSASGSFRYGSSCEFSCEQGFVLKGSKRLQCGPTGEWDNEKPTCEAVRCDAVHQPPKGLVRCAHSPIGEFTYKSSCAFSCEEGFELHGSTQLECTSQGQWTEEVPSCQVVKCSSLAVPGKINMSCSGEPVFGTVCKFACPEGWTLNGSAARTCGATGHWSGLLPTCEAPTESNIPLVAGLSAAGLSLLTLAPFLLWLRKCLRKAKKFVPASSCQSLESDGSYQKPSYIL

Nc1ccc(-c2ccc(N)cc2)cc1
active: [8] 3.1 µM
not listed: [9] | [10]
inactive: all other assays above

Sc1ccccc1
not listed: [8] | [9] | [10]
inactive: all other assays above

CCNc1nc(NC(C)C)nc(SC)n1
not listed: [8] | [9] | [10]
inactive: all other assays above

Nn1cnnc1
not listed: [8] | [9] | [10]
inactive: all other assays above

Cc1cc2c3c(c1)C(c1ccccc1)=N[C@@H](NC(=O)c1ccncc1)C(=O)N3CC2
active: [1] 20 µM | [2] 4 µM | [5] 6.46 µM
not listed: [8] | [10]
inactive: all other assays above

ClC1=C(Cl)[C@]2(Cl)[C@@H]3[C@@H]4C[C@@H]([C@H]5O[C@@H]45)[C@@H]3[C@@]1(Cl)C2(Cl)Cl
inactive: [1] | [2] | [3] | [4] | [5]
active: [6] 20 µM | [7] 20 µM

Oc1ccc(Cl)cc1Cl
not listed: [8] | [9] | [10]
inactive: all other assays above

Cc1ccccc1[N+](=O)[O-]
not listed: [8] | [9] | [10]
inactive: all other assays above

Clc1ccc(C(c2ccccc2Cl)C(Cl)(Cl)Cl)cc1 (stereo not drawn)
active: [1] 21.5 µM | [2] 24.7 µM | [3] 27.6 µM | [4] 8.98 µM | [5] 13.5 µM | [6] 6.64 µM | [7] 12.7 µM | [8] 5.21 µM

CCOCCOC(C)=O
not listed: [8] | [9] | [10]
inactive: all other assays above

CC(C)C(=O)OCC(C)(C)C(OC(=O)C(C)C)C(C)C (stereo not drawn)
active: [10] 11.6 µM
not listed: [8] | [9]
inactive: all other assays above

Cc1ccc(O)c(C)c1
not listed: [8] | [9] | [10]
inactive: all other assays above

Oc1ccc(C(c2ccc(O)cc2)(C(F)(F)F)C(F)(F)F)cc1
active: [1] 26.5 µM | [2] 19.8 µM | [3] 32.4 µM | [4] 20.7 µM | [5] 18.1 µM | [7] 22.6 µM | [10] 7.19 µM

CC(C)(O)C(=O)Nc1ccc([N+](=O)[O-])c(C(F)(F)F)c1
active: [10] 6.99 µM and 5.59 µM
inactive: [1] | [3] | [4] | [5] | [6] | [7] | [10]

c1cc2ccc3cccc4ccc(c1)c2c34
not listed: [8] | [9] | [10]
inactive: all other assays above

CO/C=C(/C(=O)OC)c1ccccc1COc1cccc(C(F)(F)F)n1
active: [1] 8.9 µM | [2] 6.75 µM | [3] 26.5 µM | [4] 1.17 µM | [5] 5.66 µM | [6] 4.57 µM | [7] 9.02 µM
inactive: [8]
